Screens (PubChem BioAssay)
This is one part of a sample in which hits are shown more often than they occur.
Shiga toxin inh = blocks Shiga toxin action in Vero cells; AID 2315; inhibition, % at 38.7 µM; Vero cells, Shiga toxin protein synthesis inhibition reporter; 290,000 tested, 9.2% active; in the data active = inhibition mostly above about 28%, no sharp cut-off; inactive = mostly below about 43%
NS1 inh = inhibitors of influenza NS1 protein function; Potency, µM (titrated, usually from 46.1 µM); 270,000 tested, 0.4% active; calls by dose curve; also: actives are rising curves; nearly all actives have a fitted effect of over 50% in size
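S. cerevisiae expressing influenza A NS1, grown in glucose, washed, then diluted 1:100 into pH 6.0 -URA galactose medium with 23 nl compound. Growth recovery read as OD600; NS1-free strain serves as control.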
AmpC inh detg = blocks E. coli AmpC beta-lactamase in detergent assay. AID 485294. Potency, µM (highest dose often 114 µM), most hits filed as inhibitors. AmpC hydrolysis of nitrocefin, absorbance 480 nm, 0.01% Triton. 370,000 tested, 0.041% active; also: nearly all actives have a fitted effect of over 25% in size
Target sequence (P00811 whole entry, looked up): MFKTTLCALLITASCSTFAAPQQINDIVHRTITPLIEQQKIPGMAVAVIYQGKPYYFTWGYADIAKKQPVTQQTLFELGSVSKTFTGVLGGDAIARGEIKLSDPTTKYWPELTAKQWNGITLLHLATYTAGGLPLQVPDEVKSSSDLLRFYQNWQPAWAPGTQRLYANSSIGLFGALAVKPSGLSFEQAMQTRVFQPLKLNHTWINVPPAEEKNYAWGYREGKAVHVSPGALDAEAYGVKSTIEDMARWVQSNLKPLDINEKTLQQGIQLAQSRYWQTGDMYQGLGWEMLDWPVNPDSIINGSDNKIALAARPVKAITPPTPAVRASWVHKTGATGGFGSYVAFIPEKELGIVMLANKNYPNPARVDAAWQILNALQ
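20 mM phosphate pH 7.0 + 0.01% (detergent screen) or 0.0001% Triton X-100; 5.3 nM AmpC reagent; cpd preinc 15 min RT; nitrocefin (800 uM stock) to start; A480 q20 s × 4 min; Activity was normalised to no-enzyme and no-compound control wells.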
AmpC inh no detg = blocks E. coli AmpC beta-lactamase in detergent-free assay; AmpC nitrocefin hydrolysis, absorbance 480 nm, 0.0001% Triton; P00811; AID 485341; 330,000 tested, 0.52% active; Potency, µM (series often up to 57.1 µM), hits mostly inhibitors; also: nearly all actives have a fitted effect of over 20% in size
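AmpC (5.3 nM in the dispensed reagent) in 20 mM phosphate pH 7.0 with 0.01% (detergent screen) or 0.0001% Triton X-100 was preincubated with compounds for 15 min at room temperature. Nitrocefin was then added from an 800 uM solution, and hydrolysis was followed at 480 nm.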
Cycloheximide cs = counter-screen hit for Shiga toxin inhibitors, cycloheximide; cell reporter, cycloheximide protein synthesis inhibition counterscreen; max response, %; 300,000 tested, 12% active; in the data active = max response mostly above about 13%, no sharp cut-off; inactive = mostly below about 14%; also: read at 38.3 µM for the half of the compounds with a filed dose
Hits are given with their value; i = inactive; ? = inconclusive; nt = no result given. Unless noted, calls follow the shape of the dose curve; as a rule, active = well fitted curve in the direction sought with a large enough effect; inconclusive = small, poorly fitted or top-dose-only effect, or another doubt; inactive = no such curve, though single readings can be large; an effect the other way counts as inactive or inconclusive.

SMILES	Shiga toxin inh	NS1 inh	AmpC inh detg	AmpC inh no detg	Cycloheximide cs
Cc1cccnc1NC(=O)c1cc2ccccc2oc1=O	115	i	i	i	30
Cc1ccc(C)c(-c2[nH]ncc2CN2CCCC(CO)(Cc3ccccc3C)C2)c1 (configuration not stated)	i	i	i	i	i
O=C1c2ccccc2C(=O)N1CCc1ccccn1	i	i	i	i	16
C/C(=N/NC(=O)c1ccc(Cn2cccn2)o1)c1cccc(NC(=O)c2ccncc2)c1	i	i	i	i	19
CCOC(=O)c1sc(N2C(=O)C(O)=C(C(=O)c3ccc(C)o3)C2c2cccc([N+](=O)[O-])c2)nc1C (configuration not stated)	i	?	i	i	i
COc1cc2[nH]c(C(=O)Nc3ccc4c(c3)OCCO4)cc2c(OC)c1OC	91	i	i	i	40
COc1ccc(OCC(=O)Nc2ccccc2C(=O)NC2CC2)cc1	nt	nt	i	i	nt
COc1ccc(NC(=O)C2Cc3ccccc3CN2C(=O)c2ccco2)cc1 (configuration not stated)	i	i	i	i	20.5
Cn1c(CO)cnc1SCc1ccc(F)cc1	50	nt	i	i	17
CN=C(N)/N=C(\N)Nc1cc2ccccc2c2ccccc12	nt	i	nt	nt	nt
Cc1ccc(C(=O)Nc2ccc(C(=O)N3CCCCC3)cc2)cc1	i	i	i	i	26.6
CCOc1ccc(C(=O)OCc2cc(=O)n3nc(C4CCCCC4)sc3n2)cc1	nt	nt	i	nt	nt
Cc1cccc(-c2cc(C(=O)N3CCCc4ccccc43)c3ccccc3n2)c1	i	i	i	i	22.3
COc1ccccc1Cc1nc2ccccc2nc1SCC(=O)Nc1ccc2c(c1)OCO2	nt	nt	i	nt	nt
Cc1cccnc1NC(=O)Nc1cccc2ccccc12	i	i	i	i	i
CCOc1cc(C2C(C(=O)OC)=C(C)NC3=C2C(=O)c2ccccc23)cc(Br)c1OCC (configuration not stated)	nt	nt	i	nt	nt
Cc1ccc(OCCn2nc3ccccc3n2)c(C)c1	38	i	?	i	32
O=C1/C(=C/c2ccco2)SC(=S)N1CCC(=O)N1CCCCC1CCO (configuration not stated)	i	i	i	i	11.0
CCOc1ccc(N2C(=O)C(c3ccccc3)=C(c3nc4ccccc4s3)C2NC(C)=O)cc1 (configuration not stated)	i	i	i	i	i
O=C(NC(=O)c1c(F)cccc1F)Nc1ccccc1SC(F)F	i	i	i	i	11
COc1cccc(CNC(=O)CSc2nc(=O)[nH]c3c2CCCC3)c1	nt	nt	i	nt	nt
Cn1c(=O)c2[nH]c(N=NNc3ccccc3F)nc2n(C)c1=O	i	i	i	i	i
O=C(Nc1ccc2c(c1)CCCN2C(=O)c1cccs1)c1ccc(F)c(F)c1	nt	nt	i	nt	nt
Cc1ccc(OCCn2cccc2/C=C2/C(=O)NC(=O)N(Cc3ccco3)C2=O)cc1	36.9	i	i	?	21.7
O=C(O/N=C1\CCCc2ccccc21)c1ccc(F)cc1	21	i	?	i	16
SMILES	Shiga toxin inh	NS1 inh	AmpC inh detg	AmpC inh no detg	Cycloheximide cs
CC(C)Oc1ccc(CN2CCCC(CO)(Cc3ccccc3)C2)cc1CO (configuration not stated)	nt	i	?	i	i
CCCc1ccc(OCCNC(=O)CC)cc1	i	i	?	i	16
COC(=O)c1cccc(OC(N)=O)c1	i	i	?	i	i
COc1ccc(-c2noc(CCC(=O)Nc3ccc4c(c3)OCCO4)n2)cc1	42.8	i	i	i	22.6
CCC(=O)NC(=S)Nc1ccc2oc(-c3ccc(OC)cc3)nc2c1	i	i	?	i	i
Cc1c(Cl)cccc1Nc1nc(N)nc(CSCCO)n1	i	i	i	i	i
Cc1ccc2c(CN3CCCCC3)cc(=O)oc2c1C	i	i	i	i	36
O=C(COC(=O)c1ccccc1Br)NCCC1=CCCCC1	75	nt	i	i	29
CCc1ccc2occ(CC(=O)Nc3ccc(OC)c(Cl)c3)c2c1	37	nt	i	nt	i
CCCCCC(=O)c1c(C)[nH]c(C(=O)OCC)c1C	104	i	i	i	17
Cn1cc(CNC(=O)Nc2ccc3c(c2)OCO3)cn1	i	i	i	i	15
CC1=Nc2cc(Cl)ccc2Oc2ccccc21	i	i	i	i	i
C#CCOC(=O)CN1C(=O)c2cccc3cccc(c23)C1=O	i	i	?	i	18
Clc1ccccc1CSc1nnc(-c2ccncc2)o1	53.7	i	i	i	47.0
COC(=O)c1ccccc1NC(=O)c1cnc2sccn2c1=O	i	i	i	i	i
